26 compounds from the supplement of paper PMC7366291 can be followed below.

Details in all cases: 25 µM; exposure: 24-48 hpf
The subject of test [1] is Danio rerio Tg(wt1b:EGFP) embryo, pronephros. The experiment in a line: glomerular separation, fold change vs DMSO control; higher = glomeruli further apart (abnormal). In short, it runs like this:
(§1)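 Each feature value is a fold change relative to the mean of same-day DMSO-treated embryos. Embryos of the Tg(wt1b:EGFP) zebrafish line, dechorionated, received 25 μM compound in 0.5% DMSO from 24 to 48 hpf at 28.5°C, in HEPES-buffered E3 with 0.003% PTU. Distances and angles were computed by a Fiji macro from 16 manually set reference points on maximum projections of dorsal pronephros images, and values beyond 2 SD of the feature mean were removed.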

The test system is the same in test [2]. The experiment in a line: glomerular width (mean of left and right), fold change vs DMSO control; higher = wider glomerulus. The essentials:
as §1

For test [3] the test system is unchanged. The experiment in a line: fraction of imaged embryos annotated as normal kidney; higher = less nephrotoxic; extreme values may be limits of the assay. In short, it runs like this: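 Dechorionated Tg(wt1b:EGFP) zebrafish embryos were exposed in 12-well plates to 25 μM compound in 0.5% DMSO, 5 mM HEPES-buffered E3 with 0.003% PTU, from 24 to 48 hpf at 28.5°C. Tricaine-anaesthetised larvae were oriented dorsally in agarose-filled 96-well plates, and pronephroi were imaged by widefield fluorescence (470 nm, 10 z-slices). Each embryo was manually annotated from maximum projections. The read-out is the fraction of embryos per treatment assigned to the normal-kidney category.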

Test [4] has the same test system. Briefly: pronephric angle neck segment to proximal convoluted tubule (mean of left and right), fold change vs DMSO control; higher = larger pronephric angle. The essentials: as §1

Structures can show the parent of a compound that is named as a salt. ± gives the standard deviation or the standard deviation of the averaged measurements.

In test [1], `CN(C)CCCC1(c2ccc(F)cc2)OCc2cc(C#N)ccc21` (centres undefined) [Citalopram Hydrobromide] had a glomerular separation of 1.21 ± 0.7. The glomerular width in test [2] was 0.991 ± 0.035. Besides, the “fraction of imaged embryos annotated as normal kidney” value (“fraction of imaged embryos annotated” for short) in test [3] came out at 0.667. For the same compound, in test [4], the “pronephric angle neck segment” value was 0.956 ± 0.032.

`CNC[C@H](O)[C@@H](O)[C@H](O)[C@H](O)CO` [Meglumine]: the glomerular separation in test [1] is 0.734 ± 0.11. In test [2], the glomerular width was found to be 1.03 ± 0.061. In addition, in test [3], the “fraction of imaged embryos annotated” value turned out to be 0.909. Besides, the “pronephric angle neck segment” value in test [4] was 1.006 ± 0.0029.

`CC(=O)O[C@@]12CO[C@@H]1C[C@H](O)[C@@]1(C)C(=O)[C@H](O)C3=C(C)[C@@H](OC(=O)[C@H](O)[C@@H](NC(=O)OC(C)(C)C)c4ccccc4)C[C@@](O)([C@@H](OC(=O)c4ccccc4)[C@H]21)C3(C)C` [Docetaxel]: the glomerular separation in test [1] was determined as 1.11 ± 0.48. The same compound came in with a glomerular width in test [2] of 0.978 ± 0.051. Also, the “fraction of imaged embryos annotated” value in test [3] worked out at 0.917. Further, in test [4], the “pronephric angle neck segment” value is 1.007 ± 0.0081.

With `C[C@]12CC[C@@H]3c4ccc(O)cc4CC[C@H]3[C@@H]1CC[C@@H]2O` [Estradiol-17 beta], in test [1], the glomerular separation is 3.16 ± 1.2. The same compound returned a glomerular width in test [2] of 0.812 ± 0.069. Further, the “fraction of imaged embryos annotated” value in test [3] came to 0.167. Further, in test [4], the “pronephric angle neck segment” value is 1.29 ± 0.22.

As to `OCCN(CCO)c1nc(N2CCCCC2)c2nc(N(CCO)CCO)nc(N3CCCCC3)c2n1` [Dipyridamole], the glomerular separation in test [1] was 0.687 ± 0.13. Also, the glomerular width in test [2] is 0.982 ± 0.046. Also, in test [3], the “fraction of imaged embryos annotated” value was 0.8. Moreover, the “pronephric angle neck segment” value in test [4] was 1.017 ± 0.0071.

In test [1], `CC[C@H](c1ccc(O)cc1)[C@@H](CC)c1ccc(O)cc1` [Hexestrol] came in with a glomerular separation of 1.04 ± 0.38. In addition, the glomerular width in test [2] came out at 0.94 ± 0.029. The “fraction of imaged embryos annotated” value in test [3] turned out to be 0.25. The “pronephric angle neck segment” value in test [4] stood at 1.22 ± 0.08.

In the case of `CCc1cccc2c3c([nH]c12)C(CC)(CC(=O)O)OCC3` (centres undefined) [Etodolac], the glomerular separation in test [1] was 1.66 ± 0.82. The glomerular width in test [2] is 0.954 ± 0.025. The “fraction of imaged embryos annotated” value in test [3] amounted to 0.636. In addition, the “pronephric angle neck segment” value in test [4] was found to be 1.13 ± 0.055.

In test [1], `NCCc1cc[nH]n1` [Betazole hydrochloride] returned a glomerular separation of 1.28 ± 0.54. In test [2], this compound gave a glomerular width of 0.9705 ± 0.0028. The “fraction of imaged embryos annotated” value in test [3] was found to be 0.917. For the same compound, the “pronephric angle neck segment” value in test [4] was 1.05 ± 0.012.

Compound `O=C(O)Cc1ccccc1Nc1c(Cl)cccc1Cl` [Diclofenac sodium] gave a glomerular separation in test [1] of 3.78 ± 1.9. Besides, in test [2], the glomerular width turned out to be 0.492 ± 0.031. Also, the “fraction of imaged embryos annotated” value in test [3] came out at 0. In addition, the “pronephric angle neck segment” value in test [4] worked out at 1.63 ± 0.018.

`Cc1cn([C@H]2C=C[C@@H](CO)O2)c(=O)[nH]c1=O` [Stavudine]: the glomerular separation in test [1] is 0.929 ± 0.3. The compound further came in with a glomerular width in test [2] of 0.874 ± 0.0014. Further, in test [3], the “fraction of imaged embryos annotated” value was 1. Also, in test [4], the “pronephric angle neck segment” value is 0.9729 ± 0.00098.

The compound `NC(CO)C(=O)NNCc1ccc(O)c(O)c1O` (centres undefined) [Benserazide hydrochloride] yielded a glomerular separation in test [1] of 1.17 ± 0.44. The compound also returned a glomerular width in test [2] of 1.01 ± 0.071. For the same compound, in test [3], the “fraction of imaged embryos annotated” value was 0.667. In addition, in test [4], the “pronephric angle neck segment” value came to 1.05 ± 0.039.

Compound `Nc1cc(C(Cl)=C(Cl)Cl)c(S(N)(=O)=O)cc1S(N)(=O)=O` [Clorsulon] returned a glomerular separation in test [1] of 0.798 ± 0.23. The compound also returned a glomerular width in test [2] of 0.948 ± 0.062. Moreover, the “fraction of imaged embryos annotated” value in test [3] is 0.917. For the same compound, in test [4], the “pronephric angle neck segment” value stood at 0.935 ± 0.044.

In turn, `CCN(CC)CCNC(=O)c1cc(S(C)(=O)=O)ccc1OC` [Tiapride hydrochloride] displayed a glomerular separation in test [1] of 1.1 ± 0.29. This compound yielded a glomerular width in test [2] of 0.902 ± 0.073. The “fraction of imaged embryos annotated” value in test [3] worked out at 0.909. In test [4], the “pronephric angle neck segment” value was 1.036 ± 0.0056.

Compound `CCC1(c2ccccc2)C(=O)NCNC1=O` [Primidone] gave a glomerular separation in test [1] of 0.835 ± 0.33. For the same compound, the glomerular width in test [2] was 1.0079 ± 0.00034. For the same compound, the “fraction of imaged embryos annotated” value in test [3] worked out at 0.917. In addition, in test [4], the “pronephric angle neck segment” value is 1.03 ± 0.025.

The compound `COC(=O)C1=C(C#N)NC(C)=C(C(=O)OC(C)C)C1c1cccc([N+](=O)[O-])c1` (centres undefined) [Nilvadipine] had a glomerular separation in test [1] of 4.44 ± 1.4. Also, the glomerular width in test [2] was 0.7 ± 0.04. Also, the “fraction of imaged embryos annotated” value in test [3] worked out at 0.167. For the same compound, in test [4], the “pronephric angle neck segment” value turned out to be 1.09 ± 0.17.

For `C[C@H](CCC(=O)O)[C@H]1CC[C@H]2[C@@H]3[C@H](O)C[C@@H]4C[C@H](O)CC[C@]4(C)[C@H]3CC[C@]12C` [Chenodiol], the glomerular separation in test [1] amounted to 2.11 ± 0.81. In test [2], this compound came in with a glomerular width of 0.744 ± 0.025. Besides, in test [3], the “fraction of imaged embryos annotated” value is 0.333. For the same compound, the “pronephric angle neck segment” value in test [4] turned out to be 1.04 ± 0.13.

In turn, `CC(C)OC(=O)CCC/C=C\C[C@@H]1[C@@H](CC[C@@H](O)CCc2ccccc2)[C@H](O)C[C@@H]1O` [Latanoprost] showed a glomerular separation in test [1] of 1.02 ± 0.44. The same compound yielded a glomerular width in test [2] of 1.05 ± 0.014. Besides, the “fraction of imaged embryos annotated” value in test [3] is 0.833. In addition, in test [4], the “pronephric angle neck segment” value is 1.02 ± 0.013.

Turning to `CNS(=O)(=O)Cc1ccc2[nH]cc(CCN(C)C)c2c1` [Sumatriptan succinate], the glomerular separation in test [1] came out at 0.982 ± 0.29. The glomerular width in test [2] is 1.03 ± 0.053. The “fraction of imaged embryos annotated” value in test [3] was found to be 1. In addition, the “pronephric angle neck segment” value in test [4] came to 1 ± 0.04.

`COCCCC/C(=N\OCCN)c1ccc(C(F)(F)F)cc1` [Fluvoxamine maleate] had a glomerular separation in test [1] of 1.05 ± 0.39. Besides, in test [2], the glomerular width is 0.91 ± 0.015. For the same compound, the “fraction of imaged embryos annotated” value in test [3] was determined as 1. Moreover, the “pronephric angle neck segment” value in test [4] worked out at 0.996 ± 0.018.

In turn, `CC(=O)OCC1=C(C(=O)O)N2C(=O)[C@@H](NC(=O)Cc3cccs3)[C@H]2SC1` [Cephalothin sodium salt] displayed a glomerular separation in test [1] of 0.848 ± 0.31. Besides, the glomerular width in test [2] stood at 0.923 ± 0.08. The “fraction of imaged embryos annotated” value in test [3] turned out to be 1. In addition, the “pronephric angle neck segment” value in test [4] came out at 1.02 ± 0.028.

As to `CCN(CC)CCNC(=O)c1cc(Cl)c(N)cc1OC` [Metoclopramide monohydrochloride], the glomerular separation in test [1] came to 0.868 ± 0.25. Besides, the glomerular width in test [2] was found to be 0.962 ± 0.015. For the same compound, the “fraction of imaged embryos annotated” value in test [3] worked out at 0.833. For the same compound, the “pronephric angle neck segment” value in test [4] was 0.944 ± 0.032.

Take `COc1cc2ncnc(Nc3ccc(F)c(Cl)c3)c2cc1OCCCN1CCOCC1` [Gefitinib]: the glomerular separation in test [1] was found to be 1.29 ± 0.64. In test [2], this compound had a glomerular width of 0.981 ± 0.034. Further, the “fraction of imaged embryos annotated” value in test [3] came to 1. Moreover, in test [4], the “pronephric angle neck segment” value was 1.02 ± 0.024.

Take `CCCCN1CCCCC1C(=O)Nc1c(C)cccc1C` (centres undefined) [Bupivacaine hydrochloride]: the glomerular separation in test [1] came out at 1.23 ± 0.54. This compound also gave a glomerular width in test [2] of 0.946 ± 0.021. Besides, in test [3], the “fraction of imaged embryos annotated” value was found to be 0.667. Besides, the “pronephric angle neck segment” value in test [4] turned out to be 1.01 ± 0.13.

Take `Nc1nc(F)nc2c1ncn2[C@@H]1O[C@H](CO)[C@@H](O)[C@@H]1O` [Fludarabine]: the glomerular separation in test [1] is 0.97 ± 0.29. For the same compound, in test [2], the glomerular width worked out at 0.997 ± 0.061. For the same compound, the “fraction of imaged embryos annotated” value in test [3] was determined as 1. In addition, the “pronephric angle neck segment” value in test [4] was determined as 0.975 ± 0.025.

On to `CC(=O)c1ccc2c(c1)N(CCCN1CCC(CCO)CC1)c1ccccc1S2` [Piperacetazine], for which the glomerular separation in test [1] came out at 0.868 ± 0.28. In test [2], this compound showed a glomerular width of 0.976 ± 0.023. Also, the “fraction of imaged embryos annotated” value in test [3] worked out at 0.833. The “pronephric angle neck segment” value in test [4] is 1.01 ± 0.081.

As for `COc1ccc2[nH]cc(CCNC(C)=O)c2c1` [Melatonin], in test [1], the glomerular separation is 0.974 ± 0.26. This compound gave a glomerular width in test [2] of 0.989 ± 0.026. In addition, in test [3], the “fraction of imaged embryos annotated” value was 0.917. Moreover, in test [4], the “pronephric angle neck segment” value is 1.02 ± 0.056.
